# Source: PubChem BioAssay AID588493 (Sanford-Burnham Center for Chemical Genomics, 2011)
# The whole screen tested about 360,000 compounds, of which about 2,100 (0.58%) were called active.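 How the source made its calls: active means inhibition at 20 µM, scaled to each plate's controls, above about 33% (limit read from the data); inactive means the rest.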 The list comes from a sample in which actives are over-represented; it also holds similar structures and randomly drawn compounds.
# Target: 26S proteasome non-ATPase regulatory subunit 14 (Homo sapiens) (UniProt O00487)
# Test: Rpn11 (PSMD14) deubiquitinase inhibitors, primary screen, biochemical, fluorescence polarization, uHTS (AID 588493)
# Settings: human 26S proteasome, Ub4-pepOG fluorescence polarization; at 20 µM; hits give high values; 20S core pre-blocked with epoxomicin
# 26S proteasome non-ATPase regulatory subunit 14 (Homo sapiens), sequence (O00487 whole entry, looked up): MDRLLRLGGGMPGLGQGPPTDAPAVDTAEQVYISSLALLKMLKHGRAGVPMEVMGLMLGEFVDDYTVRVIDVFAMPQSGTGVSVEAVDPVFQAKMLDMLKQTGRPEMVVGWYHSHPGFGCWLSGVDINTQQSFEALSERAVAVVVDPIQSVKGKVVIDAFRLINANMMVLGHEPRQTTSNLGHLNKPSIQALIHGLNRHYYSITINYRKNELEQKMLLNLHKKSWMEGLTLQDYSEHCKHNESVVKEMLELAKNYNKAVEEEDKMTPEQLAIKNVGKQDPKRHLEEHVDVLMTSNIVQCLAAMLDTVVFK
row,SMILES,inhibition
1,CCCCCCSc1ccc([C@@H]2[C@H]3C(=O)N(CC)C(=O)[C@H]3[C@]3(C(=O)OC)CCCCN23)cc1,40.3% (active)
2,CC1CCN(c2ccc3c(c2)S(=O)(=O)c2cc(C(=O)O)ccc2C3=O)CC1,57.1% (active)
3,C=CC1=C(C(=O)O)N2C(=O)[C@@H](NC(=O)/C(=N\OCC(=O)O)c3csc(N)n3)[C@H]2SC1,-0.3% (inactive)
4,CSc1ncnc2c1ncn2CCCNCC(C)c1ccccc1 (stereo not given),-1.5% (inactive)
5,Cc1ccc(OCCCC(=O)Nc2ccc(N3CCOCC3)cc2)cc1,1.7% (inactive)
6,O=C(Nc1cccc(C(=O)O)c1)/C(=C\c1ccccc1)NC(=O)c1ccc(Br)o1,1.3% (inactive)
7,CONc1nc2nonc2nc1NOC,2.2% (inactive)
8,Cc1cccc(OCc2nnc(SCc3nc4cc(C(F)(F)F)ccc4c(=O)[nH]3)o2)c1,46.5% (active)
9,CN(C)CCn1c2c(c(SCC(=O)Nc3ccccc3C(F)(F)F)nc1=O)CCCC2,-0.6% (inactive)
10,CCN1CCN(c2cc3nc(C)n(Cc4ccccc4)c(=O)c3cc2NC(=O)c2ccccc2F)CC1,47.3% (active)
11,Cc1cccc(OCC(=O)NCCNC(=O)c2cccnc2)c1,2.9% (inactive)
12,Cc1nnc(N(Cc2ccco2)C(=O)c2ccno2)s1,15% (inactive)
13,COc1ccc(CC(=O)Nc2ccc(-c3nnc(-c4ccc(C)cc4)o3)cc2)cc1,32.7% (active)
14,Cc1ccc(N=Cc2c(O)n(-c3nccs3)c(=O)c3ccccc23)c(C)c1,-26.4% (inactive)
15,Cc1ccc(NC(=O)c2c(NC(=O)CCC(=O)O)sc3c2CCCCC3)cc1,40.1% (active)
16,COc1ccc(-n2c(SCC(=O)Nc3sc4c(c3C#N)CCCC4)nnc2-c2ccc(O)cc2)cc1,59.6% (active)
17,COc1ccc(CN2[C@@H](CC(=O)O)c3cc(F)ccc3S2(=O)=O)cc1,-5.9% (inactive)
18,NC(=O)c1cc(S(=O)(=O)NCCCc2ccco2)cs1,-4.1% (inactive)
19,O=C(NCc1ccc(Cl)cc1)C1CCN(S(=O)(=O)c2cccs2)CC1,4.3% (inactive)
20,CCN1CCCC1CNC(=O)c1cc2c(=O)n(C)c3ccccc3c2n1C (stereo not given),66.2% (active)
21,CCCCN(C(=O)c1ccc(C)o1)c1c(N)n(CCCC)c(=O)[nH]c1=O,-3.8% (inactive)
22,CC(C)S(=O)(=O)c1csc(NC(=O)Nc2ccc(Cl)cc2)c1Cl,1.6% (inactive)
23,CC(=O)Nc1c2c(nn1-c1ccc(C)cc1C)CS(=O)C2 (stereo not given),1.3% (inactive)
24,CC(=O)/C(=N\Nc1ccc(Cl)cc1Cl)Sc1cccc2cccnc12,78.5% (active)

row,SMILES,inhibition
1,CCNC(=S)Nc1ccc2c(c1)c(=O)n(C)n2Cc1ccc(Cl)cc1,8.6% (inactive)
2,Cc1cccc(OCCC(=O)Nc2cc(S(=O)(=O)N3CCCCC3)ccc2N2CCOCC2)c1,2% (inactive)
3,O=C(COC(=O)c1n[nH]c2ccccc12)Nc1ccccc1Br,0.1% (inactive)
4,CCCCc1ccc(NC(=O)CN2C(=O)NC(Cc3ccccc3)C2=O)cc1 (stereo not given),-0.4% (inactive)
5,COc1ccc(Cl)cc1NC(=O)CCS(=O)(=O)c1ccc(Br)cc1,80.4% (active)
6,O=C(Cc1ccccc1)NNC(=O)C1CCN(c2ncccn2)CC1,-1.3% (inactive)
7,COc1ccc(CNc2c(CO)cnc3c2cnn3C)cc1,-6.6% (inactive)
8,CC(C)c1c(C(=O)N/N=C/c2ccccc2C(=O)O)nnn1-c1nonc1N,-1.4% (inactive)
9,COCCNC(=S)N/N=C/c1c(C)[nH]c2ccccc12,17% (inactive)
10,CC(C)CC(O)C1CCN(C(=O)CCc2nnc(-c3ccc4c(c3)OCO4)o2)CC1 (stereo not given),-1.9% (inactive)
11,COc1ccc(NC(=O)c2cn(-c3ccccc3)nc2SC)cc1,4.3% (inactive)
12,Cc1ccc(S(=O)(=O)N2CCCC2C(=O)OCc2nc3sc(C)c(C)c3c(=O)[nH]2)cc1 (stereo not given),-0.8% (inactive)
13,Cc1ccc(S(=O)(=O)N2[C@@H](c3ccc(Br)cc3)C(C(=O)O)=C[C@H]2CC2CCCC2)cc1,14.1% (inactive)
14,CCN(CC)S(=O)(=O)c1ccc2nc(CSc3nnnn3-c3ccc(O)cc3)[nH]c2c1,0.9% (inactive)
15,COc1ccc(N(CCC(=O)NCCc2ccccc2)S(=O)(=O)c2ccc(C)cc2C)cc1,3.7% (inactive)
16,Cn1c2ccc(F)cc2c2nnc(NN)nc21,5.1% (inactive)
17,Cc1ccsc1/C=C1\SC(N2CCOCC2)=NC1=O,-7.5% (inactive)
18,CSc1nccc(NC(=O)c2ccc(C(C)(C)C)cc2)n1,0.3% (inactive)
19,COc1cccc(CNC(=O)c2nnn(CC(=O)Nc3cc(C)ccc3C)c2N)c1,-0.5% (inactive)
20,CCn1c(/C=N/NC(=O)c2ccc(OC)cc2)nc2ccccc21,-5.8% (inactive)
21,COc1cccc(CNC(=O)C2CCN(S(=O)(=O)c3cccc4cccnc34)CC2)c1,7.6% (inactive)
22,O=C(CSc1nc2ccccc2c(=O)[nH]1)Nc1nc(-c2ccc(Br)cc2)cs1,132% (active)
23,CCC(=O)N1CCc2cc(S(=O)(=O)NC(C(=O)N3CCc4ccccc4C3)C(C)C)ccc21 (stereo not given),1.1% (inactive)
24,N#CC(C(=O)c1ccc(S(=O)(=O)N2CCCCCC2)cc1)c1nc2ccccc2[nH]1 (stereo not given),13.9% (inactive)

row,SMILES,inhibition
1,Cc1ccc(NC(=O)CN2CCc3ccccc3C2)cc1,90.1% (active)
2,CCOc1cc(/C=N/NC(=O)CN2CCCCC2)ccc1O,-1.4% (inactive)
3,CS(=O)(=O)c1ccc2c(c1)SC1=NC(=O)/C(=C/c3ccco3)C(=N)N12,76.1% (active)
4,CN(C)C(=O)c1cccc(-c2cnc3sc(NCc4ccc5c(c4)OCO5)nn23)c1,-1.9% (inactive)
5,Oc1c(CN2CCCC2)cc(COCc2ccccc2)c2cccnc12,49.9% (active)
6,COc1cc(OC)cc(C(=O)NCCCn2ccnc2)c1,0.7% (inactive)
7,CCOC(=O)C1(Cc2cccc(OC)c2)CCCN(C(=O)CCSC)C1 (stereo not given),5.4% (inactive)
8,O=[N+]([O-])c1ccc(C(S(=O)(=O)Cc2ccccc2)S(=O)(=O)Cc2ccccc2)cc1,-4% (inactive)
9,CC(=O)c1sc(N/N=C/c2ccc(C(C)C)cc2)nc1C,42.3% (active)
10,O=C(Nc1cccc(Cl)c1)c1cc(S(=O)(=O)N2CCCCC2)c[nH]1,3.9% (inactive)
11,CC(=O)Nc1ccccc1Sc1ccc2c3c(cccc13)C(=O)N(c1ccc(C)cc1)C2=O,48.3% (active)
12,CCOC(=O)c1cc(NC(=O)SCC(=O)O)c(C)nc1C,1% (inactive)
13,CC(C)(C)C(=O)Nc1c(Br)c(C2CC2)nn1-c1ccccc1,9.6% (inactive)
14,Fc1ccc(CNc2nc3ccccc3n3nnnc23)cc1,-38.7% (inactive)
15,CC(Sc1nc2c([nH]c3ccccc32)c(=O)n1C)c1ccccc1 (stereo not given),-0.4% (inactive)
16,Cc1cc(OCC(=O)N(C)c2c(N)n(Cc3ccccc3)c(=O)[nH]c2=O)c(C(C)C)cc1Cl,-1.8% (inactive)
17,Cn1c(C(=O)N2CCC(C(N)=O)CC2)cc2c(=O)n(C)c3ccccc3c21,-3.7% (inactive)
18,Cc1cccc(OCCCC(=O)Nc2ccc(S(=O)(=O)N3CCCC3)cc2)c1,-2.1% (inactive)
19,CCCCCCCCCCOC(=O)Cn1c(COc2cccc(OC)c2)[n+](C)c2ccccc21,33% (active)
20,Cc1cccc(N(C(=O)c2sc(C)nc2C)C(C(=O)NCC2CCCO2)c2ccccc2)c1 (stereo not given),-7.9% (inactive)
21,COc1ccc2[nH]c(=O)c(CNc3ccc(C)c(C)c3)cc2c1,-2.9% (inactive)
22,CC(C)(C)NC(=O)NC(=O)CN1CCC(Cc2ccccc2)CC1,2.6% (inactive)
23,C=CCn1c(SCC(=O)NC(=O)Cc2ccccc2)nc2ccccc2c1=O,0.5% (inactive)
24,COc1ccc(C2CC(c3ccccc3)=NN2C(=O)c2ccc(Cl)c([N+](=O)[O-])c2)cc1 (stereo not given),-5% (inactive)

row,SMILES,inhibition
1,Cc1cccc(OCc2nnc(SCn3nnc4ccccc4c3=O)o2)c1,6.8% (inactive)
2,CCOC(=O)c1cc(C(C)C)sc1NC(=O)COC(=O)c1nccnc1N,16.7% (inactive)
3,C=CCc1ccc(OCCOc2cccc(/C=N/n3cnnc3)c2)c(OC)c1,-5.7% (inactive)
4,Cc1ccc2[nH]c(C(=O)O)c(NC(=O)c3ccccc3[N+](=O)[O-])c2c1,3.4% (inactive)
5,O=C(Nc1ccc(N2CCN(C(=O)C3CC3)CC2)cc1)c1cccs1,0.2% (inactive)
6,C=CCc1cc(S(=O)(=O)c2ccc(O)c(CC=C)c2)ccc1O,-1.3% (inactive)
7,CCC(C)Sc1nc(C)nc2c1c(=O)n(C)c(=O)n2C (stereo not given),2% (inactive)
8,Cc1cccc(-n2c(SCC(N)=O)nc3c(c2=O)C2(CCCCC2)Cc2ccccc2-3)c1,14.6% (inactive)
9,COCc1c(C(=O)N/N=C\c2cccnc2)nnn1-c1nonc1N,-1.2% (inactive)
10,Oc1ccc(/C=N/Nc2nc(-c3ccccc3F)nc3ccccc23)c(O)c1,43.1% (active)
11,COc1cccc(/C=C(/CC(=O)Nc2ccc(N3CCOCC3)cc2)c2nc3ccccc3s2)c1,41.7% (active)
12,Cc1ccc(/C=N/NC(=O)CSc2nc3ccccc3o2)cc1,1% (inactive)
13,O=C1CSC(=S)N1/N=C/c1ccc(O)c([N+](=O)[O-])c1,48.1% (active)
14,N#Cc1cccc(NC(=O)COC(=O)c2ccccc2C(=O)c2ccc(Cl)c([N+](=O)[O-])c2)c1,-2.3% (inactive)
15,CCC(C)C(CO)NC(=O)/C=C/[C@H]1O[C@@H](n2cnc3c(NC(=O)c4ccccc4)ncnc32)[C@H](O)[C@@H]1O (stereo not given in full),-5.5% (inactive)
16,Cc1ccc2c(c1)N(CC(=O)N1CCOCC1)C(=O)CO2,-3.1% (inactive)
17,COc1cccc(Nc2nnc(SCC(=O)N3CC(=O)Nc4ccccc43)s2)c1,0.5% (inactive)
18,CCc1c(C)[nH]c(=S)c(C#N)c1C,-1.9% (inactive)
19,Cc1cccc(NC(=O)CSc2nnc(CCNC(=O)OC(C)(C)C)o2)c1C,-2.3% (inactive)
20,CC1(C)NC(=O)N(CCCCSc2ccc(Cl)cc2)C1=O,1.8% (inactive)
21,Cc1cc(C)c2cc(CN(Cc3cccs3)Cc3nnnn3CC3CCCO3)c(=O)[nH]c2c1 (stereo not given),-19.3% (inactive)
22,COC(=O)c1cccc(NS(C)(=O)=O)c1,-3.1% (inactive)
23,O=C(NNc1c2ccccc2nc2ccccc12)c1cc2ccccc2cc1O,-5.5% (inactive)
